Laboratory results taken from PubChem BioAssay (Tox21).
Inconclusive results are not listed. Calls of active or inactive are those of the source. Unless noted, calls come from the whole dose curve.

How the values were obtained:
[1] = Nuclear factor erythroid 2-related factor 2/antioxidant responsive element (Nrf2/ARE) small molecule agonists: qHTS cell viability counter screen in human keratinocytes (AID 1919968; active = well fitted curve in the direction sought with a large enough effect in the repeat runs; an effect the other way counts as inactive or inconclusive; note: nearly all actives have a fitted effect of over 55% in size)
How it was run: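 KeratinoSens HaCaT cells, 1,500/well, preincubated 5 h, then exposed to compounds in DMSO for 23 h at 37 C/5% CO2. Viability read as CellTiter-Fluor fluorescence after 1 h, in the same wells as the ARE-luciferase read.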

[2] = Nuclear factor erythroid 2-related factor 2/antioxidant responsive element (Nrf2/ARE) small molecule agonists: luciferase reporter gene qHTS assay in human keratinocytes (AID 1919969); note: nearly all actives have a fitted effect of over 35% in size
[3] = molecular target: Gonadotropin-releasing hormone receptor (Homo sapiens) (UniProt P30968); test: Human gonadotropin-releasing hormone receptor (GnRHR) small molecule agonists, calcium flux assay in GnRHR-HEK293 cells (AID 1920063); note: nearly all actives have a fitted effect of over 35% in size
Chain of Gonadotropin-releasing hormone receptor (Homo sapiens) (P30968 whole entry, looked up): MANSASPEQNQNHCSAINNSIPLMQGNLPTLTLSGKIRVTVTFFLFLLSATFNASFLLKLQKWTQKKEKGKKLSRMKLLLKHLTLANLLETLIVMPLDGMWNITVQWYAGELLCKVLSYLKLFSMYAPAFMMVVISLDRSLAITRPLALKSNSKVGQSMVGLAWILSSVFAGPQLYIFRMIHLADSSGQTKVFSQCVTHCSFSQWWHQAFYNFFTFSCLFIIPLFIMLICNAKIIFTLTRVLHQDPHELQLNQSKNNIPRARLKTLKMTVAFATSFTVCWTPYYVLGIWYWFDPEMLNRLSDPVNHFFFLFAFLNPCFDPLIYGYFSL
How it was run: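 HEK293 cells stably expressing human GnRHR were dye-loaded for 1 h at 37 C. Compound was added in agonist mode and fluorescence (Ex/Em 480/540) recorded kinetically for 3 min. Fifteen concentrations, triplicates.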

[4] = molecular target: KiSS-1 receptor (Homo sapiens) (UniProt Q969F8); test: Human kisspeptin (KISS1R) small molecule agonists, calcium flux assay in KISS1R-HEK293 cells (AID 1920064; active = well fitted curve in the direction sought with a large enough effect in the repeat runs; an effect the other way counts as inactive or inconclusive)
Chain of KiSS-1 receptor (Homo sapiens) (Q969F8 whole entry, looked up): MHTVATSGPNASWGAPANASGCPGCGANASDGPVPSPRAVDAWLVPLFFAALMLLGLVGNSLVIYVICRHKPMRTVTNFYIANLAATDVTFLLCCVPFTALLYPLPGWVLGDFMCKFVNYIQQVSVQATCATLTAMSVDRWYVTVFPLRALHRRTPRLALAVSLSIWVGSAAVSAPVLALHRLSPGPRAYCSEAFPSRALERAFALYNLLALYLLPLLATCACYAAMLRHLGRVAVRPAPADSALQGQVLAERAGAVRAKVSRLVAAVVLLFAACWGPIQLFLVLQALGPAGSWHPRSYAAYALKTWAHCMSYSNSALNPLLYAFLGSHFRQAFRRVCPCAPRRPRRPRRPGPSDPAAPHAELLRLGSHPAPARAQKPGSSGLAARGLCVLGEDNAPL
How it was run: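 HEK293 cells stably expressing human KISS1R were loaded with calcium dye for 1 h at 37 C, then given compound; fluorescence (Ex/Em 480/540) was read kinetically for 3 min. Fifteen concentrations, triplicate.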

[5] = G protein-coupled receptor (GPCR) small molecule agonists, calcium flux assay: HEK293 wild type cell line counter screen (AID 1920065)
How it was run: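 Wild-type HEK293 cells plated 18 h, loaded with calcium dye 1 h at 37 C, then compounds added in agonist mode (ATP as positive control). Kinetic fluorescence Ex/Em 480/540 recorded 3 min at 1 sec intervals; 15 concentrations, triplicate.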

[6] = p53 small molecule agonists, cell-based qHTS assay with human liver microsomes (AID 1963577);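 note: p53 response element beta-lactamase reporter cells with liver microsomes plus NADPH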
How it was run: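 In this qHTS, p53 response-element beta-lactamase cells receive test compound together with a microsome/NADPH activating system (0.5 mg/mL final each) and are incubated 16 h at 37 C before LiveBLAzer fluorescence detection.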

[7] = p53 small molecule agonists, cell-based qHTS assay with rat liver microsomes (AID 1963578)
How it was run: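 Agonist mode in p53RE-bla reporter cells, with compounds co-incubated 16 h at 37 C alongside 0.5 mg/mL rat liver microsomes and 0.5 mg/mL NADPH (final), followed by a 2 h LiveBLAzer detection step.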

[8] = p53 small molecule agonists, cell-based qHTS assay with human liver microsomes: qHTS cell viability counter screen (AID 1963579); note: nearly all actives have a fitted effect of over 45% in size
How it was run: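 Metabolically activated exposure: compounds, human liver microsomes and NADPH (0.5 mg/mL final apiece) were added to p53RE-bla cells seeded 5 h earlier, left 16 h at 37 C, and then assessed for viability by CellTiter-Glo luminescence.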

[9] = p53 small molecule agonists, cell-based qHTS assay with rat liver microsomes: qHTS cell viability counter screen (AID 1963580); note: nearly all actives have a fitted effect of over 45% in size
How it was run: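 HCT-116 p53RE-bla, 4,000 cells/well, 5 h pre-incubation; cpd + rat liver microsomes 0.5 mg/mL + NADPH 0.5 mg/mL (final); 16 h, 37 C; CellTiter-Glo, 30 min RT; luminescence.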

[10] = p53 small molecule agonists, cell-based qHTS assay: qHTS cell viability counter screen (AID 1963581); note: nearly all actives have a fitted effect of over 45% in size
How it was run: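 p53RE-bla HCT-116 cells, compounds added 5 h after plating and incubated 16 h at 37 C. Cytotoxicity measured in the same wells as intracellular ATP by CellTiter-Glo luminescence after 30 min at room temperature.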

[11] = p53 small molecule agonists, cell-based qHTS assay (AID 1963582; active = well fitted activation curve with a large enough effect in the signal ratio in the repeat runs, not every such curve was filed as active; the % refers to the signal ratio)
How it was run: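 p53RE-bla reporter cells, compounds added in DMSO after 5 h plating, incubated 16 h at 37 C. Beta-lactamase read via 2 h room-temperature LiveBLAzer B/G FRET substrate, fluorescence intensity.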

[12] = molecular target: 5-hydroxytryptamine receptor 2A (Homo sapiens) (UniProt P28223); test: 5-hydroxytryptamine receptor 2A (HTR2A) small molecule antagonists, cell-based qHTS assay (AID 1963586); note: nearly all actives have a fitted effect of over 45% in size
Chain of 5-hydroxytryptamine receptor 2A (Homo sapiens) (P28223 whole entry, looked up): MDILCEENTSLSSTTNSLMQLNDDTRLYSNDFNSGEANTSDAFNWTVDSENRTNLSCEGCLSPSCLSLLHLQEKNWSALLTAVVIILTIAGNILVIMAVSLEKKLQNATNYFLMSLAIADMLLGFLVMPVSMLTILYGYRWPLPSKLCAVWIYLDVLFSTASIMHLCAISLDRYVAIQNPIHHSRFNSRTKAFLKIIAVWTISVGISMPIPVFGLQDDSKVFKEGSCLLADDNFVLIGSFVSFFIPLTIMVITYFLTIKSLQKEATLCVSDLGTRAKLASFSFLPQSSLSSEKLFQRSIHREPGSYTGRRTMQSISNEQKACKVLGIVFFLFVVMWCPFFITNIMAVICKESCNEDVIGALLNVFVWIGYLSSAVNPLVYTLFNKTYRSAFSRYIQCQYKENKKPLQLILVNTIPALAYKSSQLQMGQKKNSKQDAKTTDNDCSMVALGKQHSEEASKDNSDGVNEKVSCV
How it was run: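 Antagonist-mode intracellular calcium assay: DOI (4 nM) added after 5 min compound pre-incubation at room temperature to dye-loaded HTR2A-CHO cells. Fluorescence followed for 3 min, sampled every second.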

[13] = molecular target: 5-hydroxytryptamine receptor 2A (Homo sapiens) (UniProt P28223); test: 5-hydroxytryptamine receptor 2A (HTR2A) small molecule agonists, cell-based qHTS assay (AID 1963587); note: nearly all actives have a fitted effect of over 30% in size
How it was run: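 Kinetic calcium-flux fluorescence (2 min, 1 sec intervals) after compound addition in agonist mode. HTR2A-CHO cells were cultured 18 h, then dye-loaded 1 h at 37 C.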

[14] = molecular target: Muscarinic acetylcholine receptor M1 (Homo sapiens) (UniProt P11229); test: Cholinergic receptor muscarinic 1 (CHRM1) small molecule antagonists, cell-based qHTS assay (AID 1963588); note: nearly all actives have a fitted effect of over 40% in size
Chain of Muscarinic acetylcholine receptor M1 (Homo sapiens) (P11229 whole entry, looked up): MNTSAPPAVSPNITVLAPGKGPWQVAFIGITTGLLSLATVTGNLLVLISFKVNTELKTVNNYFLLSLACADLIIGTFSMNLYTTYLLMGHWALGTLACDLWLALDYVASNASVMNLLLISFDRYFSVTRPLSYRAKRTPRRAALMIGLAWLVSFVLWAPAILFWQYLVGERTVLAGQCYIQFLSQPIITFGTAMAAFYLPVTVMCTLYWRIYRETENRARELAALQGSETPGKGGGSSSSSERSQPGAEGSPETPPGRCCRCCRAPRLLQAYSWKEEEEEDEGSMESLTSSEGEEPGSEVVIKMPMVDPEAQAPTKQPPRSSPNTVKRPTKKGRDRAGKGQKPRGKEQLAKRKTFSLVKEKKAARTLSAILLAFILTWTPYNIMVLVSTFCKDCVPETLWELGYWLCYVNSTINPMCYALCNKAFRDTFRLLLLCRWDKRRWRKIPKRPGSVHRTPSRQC
How it was run: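 CHRM1-CHO calcium-flux assay, antagonist mode. Cells were seeded 18 h, dye-loaded 1 h at 37 C and given compound for 5 min at RT, then acetylcholine was added at 50nM. FDSS fluorescence was read 3 min; 15 concentrations, three runs.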

[15] = molecular target: Muscarinic acetylcholine receptor M1 (Homo sapiens) (UniProt P11229); test: Cholinergic receptor muscarinic 1 (CHRM1) small molecule agonists, cell-based qHTS assay (AID 1963589); note: nearly all actives have a fitted effect of over 35% in size
How it was run: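 CHO cells stably expressing human CHRM1 were loaded with calcium dye for 1 h at 37 C, then compound was added in agonist mode. Intracellular calcium fluorescence was followed kinetically at 1 s intervals. Fifteen concentrations were tested in three independent runs.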

[16] = cAMP Responsive Elements (CRE) small molecule agonists, cell-based qHTS assay (AID 1963590)
How it was run: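 CRE-bla HEK 293T cells, 2,000/well in DMEM with 10% dialyzed FBS and 25 mM HEPES, pre-incubated 18 h at 37 C, then exposed to compound 3 h at 37 C. Beta-lactamase reporter read with LiveBLAzer B/G FRET substrate after 2 h at room temperature.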

[17] = cAMP Responsive Elements (CRE) small molecule antagonists, cell-based qHTS assay (AID 1963591; active = well fitted inhibition curve with a large enough effect in the signal ratio in the repeat runs, not every such curve was filed as active; the % refers to the signal ratio)
How it was run: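 CRE-bla HEK293T cells plated 18 h, then given compound plus NKH477 at 0.25 uM final for 3 h at 37C. Beta-lactamase reporter read with LiveBLAzer B/G FRET substrate after 2 h at room temperature.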

[18] = molecular target: Beta-2 adrenergic receptor (Homo sapiens) (UniProt P07550); test: Adrenergic beta2 receptor (ADRB2) small molecule antagonists, cell-based qHTS assay (AID 1963592); note: series mostly up to about 92 µM; nearly all actives have a fitted effect of over 50% in size
Chain of Beta-2 adrenergic receptor (Homo sapiens) (P07550 whole entry, looked up): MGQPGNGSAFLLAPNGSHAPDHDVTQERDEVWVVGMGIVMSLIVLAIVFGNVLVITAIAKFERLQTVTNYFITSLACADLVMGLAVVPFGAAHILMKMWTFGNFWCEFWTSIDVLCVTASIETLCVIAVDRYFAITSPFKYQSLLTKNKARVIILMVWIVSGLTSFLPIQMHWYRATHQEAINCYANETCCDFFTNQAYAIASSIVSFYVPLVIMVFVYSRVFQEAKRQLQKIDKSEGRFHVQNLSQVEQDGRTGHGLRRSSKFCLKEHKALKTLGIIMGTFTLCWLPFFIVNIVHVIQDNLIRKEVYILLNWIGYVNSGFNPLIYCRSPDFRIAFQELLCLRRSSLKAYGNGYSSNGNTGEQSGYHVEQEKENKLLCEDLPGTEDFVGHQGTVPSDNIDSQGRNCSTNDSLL
How it was run: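 Cells (CHO, stable ADRB2 overexpression) incubated 18-20hr at 37C; compounds added from DMSO; agonist mix (1nM isoproterenol, 100uM IBMX, 25uM Ro-20-1724) added; 0.5hr RT; d2-cAMP and anti-cAMP-cryptate added; 1hr RT; 665/615 nm read.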

[19] = molecular target: Beta-2 adrenergic receptor (Homo sapiens) (UniProt P07550); test: Adrenergic beta2 receptor (ADRB2) small molecule agonists, cell-based qHTS assay (AID 1963593);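 note: CHO cells stably overexpressing human ADRB2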
How it was run: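 CHO cells stably over-expressing ADRB2 were plated overnight at 37C, then dosed with compounds plus a stimulation mix containing 100uM IBMX and 25uM Ro-20-1724 for 0.5hr at room temperature. cAMP was measured by HTRF competition, 1hr.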

[20] = molecular target: D(2) dopamine receptor (Homo sapiens) (UniProt P14416); test: Dopamine D2 receptor (DRD2) small molecule agonists, cell-based qHTS assay (AID 1963594); note: nearly all actives have a fitted effect of over 35% in size
Chain of D(2) dopamine receptor (Homo sapiens) (P14416 whole entry, looked up): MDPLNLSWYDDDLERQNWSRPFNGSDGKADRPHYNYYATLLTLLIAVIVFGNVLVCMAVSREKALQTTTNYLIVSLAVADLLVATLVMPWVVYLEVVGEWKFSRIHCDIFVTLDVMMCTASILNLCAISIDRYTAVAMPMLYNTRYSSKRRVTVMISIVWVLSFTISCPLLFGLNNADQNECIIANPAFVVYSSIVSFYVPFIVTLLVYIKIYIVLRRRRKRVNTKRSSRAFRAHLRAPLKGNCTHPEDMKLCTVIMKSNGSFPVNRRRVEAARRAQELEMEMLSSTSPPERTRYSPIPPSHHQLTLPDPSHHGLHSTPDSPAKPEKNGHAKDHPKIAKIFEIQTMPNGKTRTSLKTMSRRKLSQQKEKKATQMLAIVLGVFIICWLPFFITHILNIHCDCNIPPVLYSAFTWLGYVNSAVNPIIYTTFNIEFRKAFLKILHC
How it was run: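 cAMP accumulation in DRD2-HEK293 cells measured by HTRF after 1 h detection; compounds added 10 min before NKH477 (200nM […]) forskolin-analogue stimulation, 30 min at room temperature, with Ro20-1724 present at 0.1 mM final.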
% is set by controls: 0 for no effect and ±100 for the full control effect.

CC(=O)N[C@@H](CC(C)C)C(=O)O
inactive: Potency [1] | Potency [2] | Potency [3] | Potency [4] | Potency [5] | Potency [6] | Potency [7] | Potency [8] | Potency [9] | Potency [10] | Potency [11] | Potency [12] | Potency [13] | Potency [14] | Potency [15] | Potency [16] | Potency [17] | Potency [18] | Potency [19] | Potency [20]

O=S(=O)(O)C(F)(F)F
inactive: Potency [1] | Potency [2] | Potency [3] | Potency [4] | Potency [5] | Potency [6] | Potency [7] | Potency [8] | Potency [9] | Potency [10] | Potency [11] | Potency [12] | Potency [13] | Potency [14] | Potency [15] | Potency [16] | Potency [17] | Potency [18] | Potency [19] | Potency [20]

COC(=O)c1ccc([N+](=O)[O-])cc1
inactive: Potency [1] | Potency [2] | Potency [3] | Potency [4] | Potency [5] | Potency [6] | Potency [7] | Potency [8] | Potency [9] | Potency [10] | Potency [11] | Potency [12] | Potency [13] | Potency [14] | Potency [15] | Potency [16] | Potency [17] | Potency [18] | Potency [19] | Potency [20]

CC(O)CNCC(C)O (stereo not given)
inactive: Potency [1] | Potency [2] | Potency [3] | Potency [4] | Potency [5] | Potency [6] | Potency [7] | Potency [8] | Potency [9] | Potency [10] | Potency [11] | Potency [12] | Potency [13] | Potency [14] | Potency [15] | Potency [16] | Potency [17] | Potency [18] | Potency [19] | Potency [20]

CN1CCCC1
inactive: Potency [1] | Potency [2] | Potency [3] | Potency [4] | Potency [5] | Potency [6] | Potency [7] | Potency [8] | Potency [9] | Potency [10] | Potency [11] | Potency [12] | Potency [13] | Potency [14] | Potency [15] | Potency [16] | Potency [17] | Potency [18] | Potency [19] | Potency [20]

C=CCCCCCCCCCCC
inactive: activity change, negative = cytotoxicity [1] -0.936% [at 8.39 µM] | activity, positive = activation [2] -0.901% [at 8.39 µM] | activity change [3] -0.462% [at 5.22 µM, hits give high values] | activation [4] 3.21% [at 6.97 µM] | activation [5] -0.84% [at 5.23 µM] | activation [6] 1.56% [at 5.99 µM] | activation [7] -3.89% [at 5.99 µM] | activity change, negative = cytotoxicity [8] 1.8% [at 5.99 µM] | activity change, negative = cytotoxicity [9] -1.27% [at 5.99 µM] | activity change, negative = cytotoxicity [10] 18.8% [at 5.99 µM] | activation [11] 0.37% [at 5.99 µM] | activity, negative = inhibition [12] 4.71% [at 5.62 µM] | activation [13] 0.539% [at 7.02 µM] | activity, negative = inhibition [14] -16.9% [at 5.58 µM] | activation [15] -0.585% [at 6.97 µM] | activation [16] -0.0768% [at 8.39 µM] | activity change, negative = inhibition [17] -0.765% [at 8.39 µM] | activity change, negative = inhibition [18] -1.18% [at 8.39 µM] | activation [19] -13.4% [at 8.39 µM] | activation [20] -0.7% [at 8.39 µM]

CC(C)(CCl)c1ccccc1
inactive: Potency [1] | Potency [2] | Potency [3] | Potency [4] | Potency [5] | Potency [6] | Potency [7] | Potency [8] | Potency [9] | Potency [10] | Potency [11] | Potency [12] | Potency [13] | Potency [14] | Potency [15] | Potency [16] | Potency [17] | Potency [18] | Potency [19] | Potency [20]
